This note sets out measurements from PubChem BioAssay AID720541 (National Center for Advancing Translational Sciences (NCATS), 2013).

Molecules are shown by their SMILES. Several values for one entry are separate records, joined by “and”; a condition that tells them apart may be missing. Equal entries are not always repeated. The campaign covered roughly 1,300 compounds. About 420 (32%) were called active. Not shown: some 32% with an inconclusive outcome. The call rests on the fitted dose curve; in most records, active means well fitted inhibition curve with a large enough effect; inconclusive means small, poorly fitted or top-dose-only effect; inactive means no such curve, though single readings can be large or run the other way. The list shows a part of the results. A call without a number means that no potency is given here.
Potency means the concentration at half of the fitted maximal effect.

The target in this assay is C-terminal-binding protein 1 (Homo sapiens) (UniProt Q13363). Briefly: qHTS for Inhibitors of the Phosphatase Activity of Eya2: Carboxyl-terminal binding protein (CtBP) Counterscreen for Cherry-picked Compounds. Further: nearly all actives have a fitted effect of over 65% in size. The conditions noted are these: purified protein-protein binding, AlphaScreen, 3 h; series mostly up to 46.1 µM. The gist of the method: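 AlphaScreen using 25 nM GST-E1A with 25 nM CtBP-6xHIS; compounds at 2.5 nM–46 uM final, 2 h at room temperature, then donor/acceptor beads (20 ug/mL) for 1 h in the dark. Signal normalized to E1A peptide inhibitor (maximum inhibition) and DMSO.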
(In general: qHTS replaces the single test concentration by a dilution series.)
For the molecule `O=C(c1ccc2c(=O)n3c(nc2c1)CCCCC3)N1CCN(c2cccc(Cl)c2)CC1`, the Potency is 16.9 µM (active).

For `CCOC(=O)c1cc2c(N)c(C(=O)c3ccc(Br)cc3)sc2[nH]c1=O`, the Potency is 1.9 µM (active). As to `CCOC(=O)c1cc(-c2ccc(N3CCOCC3)cc2)nn1-c1ccccc1C(=O)O`, the Potency result is “inactive”. The value for `COc1ccc(NC(=O)c2cc(-c3ccco3)nc3ccccc23)cn1` was “inactive”; that for `Cc1ccc(CNC(=O)c2ccc(-n3cccc3)cc2)cc1` was “inactive”. With `CCOc1ccc(S(=O)(=O)N2CCN(C)CC2)cc1NC(=O)c1ccccc1F` the figure was 7.57 µM (active). The value for `CC(C)c1ccc(C2c3[nH]c4ccccc4c3C[C@H]3C(=O)N(c4ccccc4C(=O)N4CCC[C@H]4C(=O)O)C(=O)N23)cc1` (stereo partly drawn) was “inactive”.

`Cc1nc(S/C(=C\c2ccc(-c3ccc(C(=O)O)c(Cl)c3)o2)C(=O)O)n[nH]1`: the Potency was 13.5 µM (active). The value for `O=C(O)c1ccccc1NC(c1ccccc1)c1ccc2cccnc2c1O` (stereo not drawn) was 1.9 µM (active); that for `Nc1ccc2nc3c(=O)[nH]c(=S)[nH]c3nc2c1` was 3.79 µM (active).

Turning to `O=C(NC(=S)Nc1ccccc1N1CCCCC1)c1ccco1`, the Potency result was “inactive”.

Take `COc1ccc(Nc2nc(-c3c(C)nc4ncccn34)cs2)cc1`: the Potency is 2.69 µM (active). As for `O=C(NCc1ccco1)C1CC2CCC1C2` (stereo not drawn), the Potency entry was “inactive”. With `COc1ccc(F)cc1-c1cc(NC=O)c2ncc(-c3cccc(C(F)(F)F)c3)n2c1` the entry was “inactive”. The value for `COC(=O)C(Sc1ccc(Cl)cc1)C1SC(=S)N(Cc2ccccc2)C1=O` (stereo not drawn) was “inactive”. The value for `COc1cccc(-c2nnc(SCC(=O)Nc3cc(C)on3)o2)c1` was 12 µM (active); that for `O=C(Nc1nc2ccc(F)cc2s1)C1=NN(c2ccccc2)C(=O)CC1` was “inactive”. Turning to `O=C(CSc1ccc(-c2ccccn2)nn1)N1CCCC1`, the Potency was 8.49 µM (active). With `O=C(Oc1ccc(-c2nnco2)cc1)c1ccco1` the entry was “inactive”. With `COc1cc(/C=C2\C(C)=C(C#N)c3nc(N)c(C#N)c(C)c32)ccc1OCC(=O)O` the figure was 8.49 µM (active); with `CCOc1ccc2c(c1)C(c1ccc(C)cc1)=NNC(c1ccc(OC)cc1)=N2`, “inactive”; with `c1ccc(CSc2ccc3nnc(-c4ccccn4)n3n2)cc1`, 13.5 µM (active).

With `NC(=O)c1c(NC(=O)c2cnccn2)sc2c1CCCC2`, the Potency was 0.301 µM (active).

With `CC(=O)c1ccc(NS(=O)(=O)c2cccc(C(=O)Nc3ccccc3C(=O)O)c2)cc1`, the Potency was 15.1 µM (active). With `COc1cccc(OC)c1C(=O)OCC(=O)NCC1CCCCC1` the entry was “inactive”; with `COc1ccc(CCNC(=O)C(=O)NCc2cccs2)cc1OC`, “inactive”. For the molecule `COc1ccccc1NC(=O)CCCCCN1C(=O)c2cccc3cccc(c23)C1=O`, the Potency result is “inactive”. With `COc1cc2c(cc1N)-c1ccc(N)cc1C2=O` the figure was 16.9 µM (active); with `COc1ccc(-c2nc(N)ncc2-c2csc(C)n2)c(O)c1`, “inactive”; with `CCc1nc2ccc(C(=O)NCCCN(C)C)cn2c1N(C)Cc1ccc(OC)cc1`, “inactive”. With `CCn1ccnc1CNCc1cn(-c2cc(C)ccc2C)nc1-c1ccccc1` the figure was 8.49 µM (active). Consider `CN1C(=O)/C(=C2\SC(=S)N(NC(=O)c3cccnc3)C2=O)c2ccccc21`, for which the Potency is 15.1 µM (active). `Oc1[nH]c2ccccc2c1N=Nc1nc2ccccc2s1`: the Potency entry is “inactive”.

In the case of `CN(C)CCCN1c2ccc(O)cc2Sc2ccc(Cl)cc21`, the Potency was 12 µM (active). The value for `CC(C(=O)c1ccc(Br)cc1)[n+]1cccc2ccccc21` (stereo not drawn) was “inactive”; that for `COc1ccccc1CNC(=O)CSc1ccc(-c2ccccn2)nn1` was 8.49 µM (active); that for `CC(C)C(=O)NC(c1ccc(Cl)cc1Cl)c1ccc2cccnc2c1O` (stereo not drawn) was 5.36 µM (active). The value for `COc1ccc(CN(CCN(C)C)c2ccccn2)cc1` was “inactive”; that for `O=S(=O)(c1ccccc1)[C@@]1(c2ccccc2)C[C@@H]2ON=C(c3cccc(-c4ccccc4)c3)[C@@H]2C1` was “inactive”.

With `O=C(Cn1ccc(=O)[nH]c1=O)Nc1nccs1`, the Potency entry was “inactive”. With `CCSc1nnc(-c2ccc(S(=O)(=O)N3CCOCC3)cc2)n1C` the entry was “inactive”; with `CC(=O)Nc1ccc(S(=O)(=O)N2C3CCCC2CC(NC(=O)C2CCCCC2)C3)cc1` (stereo not drawn), “inactive”. On to `COc1cccc(N2CCN(c3ccc4nnc(CCC(=O)Nc5cccc(C(C)=O)c5)n4n3)CC2)c1`, for which the Potency result is “inactive”. With `CC(C)[C@H](NC(=O)c1ccccc1)C(=O)NC1CCCCCCC1`, the Potency entry is “inactive”. The value for `CC(=O)NC(c1ccc(Cl)cc1)c1ccc2cccnc2c1O` (stereo not drawn) was 1.9 µM (active). Turning to `CN1C(=O)NC(c2ccccc2)(C(F)(F)F)S/C1=C(/C#N)c1nnc(N2CCOCC2)n1-c1ccccc1` (stereo not drawn), the Potency entry is “inactive”. Regarding `CCOc1ccc(S(=O)(=O)Nc2cc(SCC(=O)O)c(O)c3ccccc23)cc1`, the Potency was 21.3 µM (active). With `Oc1c(C(c2cccs2)N2CCN(c3ccccc3)CC2)sc2ncnn12` (stereo not drawn) the figure was 19 µM (active); with `O=C(Nc1ccc(Nc2ccccc2)cc1)c1ccc(Cl)cc1[N+](=O)[O-]`, “inactive”.

Consider `Cc1cc2oc(C(=O)N(Cc3ccc(N(C)C)cc3)CC3CCCO3)c(C)c2cc1C` (stereo not drawn), for which the Potency result was “inactive”. On to `CC1C=CCC2C(=O)N(c3ccc(OC(=O)c4cccs4)cc3)C(=O)C12` (stereo not drawn), for which the Potency result is “inactive”. With `CC1CCCCC1NC(=O)COC(=O)c1c2c(nc3ccccc13)/C(=C\c1ccco1)CC2` (stereo not drawn) the entry was “inactive”; with `O=C(Nc1ccc(F)cc1)c1nc[nH]c1C(=O)O`, 7.57 µM (active). In the case of `COc1cccc(C(=O)Nc2cccc(-c3ccc4nncn4n3)c2)c1OC`, the Potency was 13.5 µM (active).

Consider `COc1ccc(C(=O)Nc2nnc(-c3ccccc3)o2)cc1OC`, for which the Potency is 19 µM (active). The value for `COc1ccc(N2CCN(C(c3cccs3)C(C)NC(=O)c3ccc4c(c3)OCO4)CC2)cc1` (stereo not drawn) was “inactive”; that for `CCn1cc(C(=O)OCC(=O)c2cc(C)n(-c3ccccc3F)c2C)c(=O)c2ccc(C)nc21` was 16.9 µM (active).

With `O=C(O)c1c2c(nc3ccc(S(=O)(=O)N4CCC(C(=O)NC5CCCC5)CC4)cc13)CCCCC2`, the Potency result is “inactive”. The value for `Cc1cc(NS(=O)(=O)c2ccc(NC(=O)c3cc4c(=O)n5ccccc5nc4s3)cc2)nc(C)n1` was 6.75 µM (active). In the case of `COc1ccc(N2CCN(C(=O)Cc3ccc(Cl)cc3)CC2)cc1`, the Potency entry is “inactive”. With `CCOC(=O)C1=C(N)Oc2c(oc(CO)cc2=O)C1c1ccc(Cl)cc1` (stereo not drawn) the entry was “inactive”. The value for `CCOC(=O)C(C)Sc1nc(-c2ccccn2)ncc1OC` (stereo not drawn) was 2.39 µM (active); that for `COc1cc(NC(=O)c2ccccc2Cl)ccc1NC(=O)c1cccs1` was “inactive”. The value for `CS(=O)(=O)c1ccc2nc(NC(=O)c3ccccc3Cl)sc2c1` was “inactive”.

As to `Fc1cccc(Cc2c(-c3ccco3)nc3ccc(Br)cn23)c1`, the Potency result was “inactive”. The value for `COc1ccc(-c2cc(C3CCNCC3)[nH]n2)cc1` was “inactive”; that for `COc1cc(NC(=O)c2ccc(S(=O)(=O)N(C)c3ccccc3)cc2)cc(OC)c1` was “inactive”. With `CCC(C)c1ccc2oc(-c3ccc(NC(=O)c4ncn[nH]4)cc3)nc2c1` (stereo not drawn) the figure was 13.5 µM (active). For `C=CCn1cccc(C(=O)Nc2ccc(N(C)C)cc2)c1=O`, the Potency entry was “inactive”.

For the molecule `CCn1cc(C(=O)N[C@@H](C)C(=O)NCCCn2ccnc2)c(=O)c2cc3c(cc21)OCO3`, the Potency result is “inactive”. The value for `COc1cc(N(C)C)ccc1/C=C1\C=Cc2ccccc21` was 8.49 µM (active); that for `COc1ccc(C(=O)Nc2cc(OC)c(NC(=O)Nc3ccccc3)cc2OC)cc1` was “inactive”; that for `O=C(c1cccc(-n2cccc2)c1)N1CCN(S(=O)(=O)c2ccccc2)CC1` was “inactive”. The value for `CCCCn1nc(C(=O)Nc2ccc3c(c2)OCO3)c2ccccc2c1=O` was 15.1 µM (active); that for `CNc1c(Br)cc(C(O)C2=CCc3ccccc32)cc1Br` (stereo not drawn) was “inactive”.

`COc1cc(N(C)C)c(OC)cc1/C=C1\C=Cc2ccccc21`: the Potency is 5.36 µM (active). With `O=C(Nc1nc(-c2ccc(S(=O)(=O)N3CCOCC3)cc2)cs1)c1ccccc1` the figure was 6.75 µM (active) and 7.57 µM (active); with `Nc1c(N=Nc2ccc([N+](=O)[O-])cc2)c(S(=O)(=O)O)cc2cc(S(=O)(=O)O)c(/C=C/c3ccccc3)c(O)c12`, 7.57 µM (active). With `O=C(Nc1cc(S(=O)(=O)N2CCOCC2)ccc1Cl)c1cc(=O)c2ccccc2o1` the entry was “inactive”. Consider `Cc1nc([N+](=O)[O-])cn1CC(O)c1ccc2c(c1)OCO2` (stereo not drawn), for which the Potency entry was “inactive”. The value for `Nn1c(SCC(=O)Nc2ccc3c(c2)OCCO3)nnc1-c1ccccn1` was 15.1 µM (active). The value for `CC(=O)Oc1cccc2c1C(=O)C1CC=CC(OC(C)=O)C1C2=O` (stereo not drawn) was 9.53 µM (active).

In the case of `COc1cccc2c1C(=O)/C(=C/c1ccc(N(C)C)cc1)C2`, the Potency is 4.78 µM (active). With `CN(C)c1ccc(NC(=O)CC(NCc2ccccn2)C(=O)O)cc1` (stereo not drawn) the figure was 1.07 µM (active); with `Cc1cc(Br)c(NC(=O)c2ccccc2[N+](=O)[O-])cc1C`, “inactive”. For `CC(=O)Nc1ccc(OC(=O)c2cc3cc(Br)ccc3oc2=O)cc1`, the Potency was 6.75 µM (active). With `COc1ccc(Nc2cc(C(=O)N3CCc4ccccc4C3)c3ccccc3n2)c(OC)c1`, the Potency result was “inactive”.

As for `COCCN(Cc1cc2cc3c(cc2nc1Cl)OCO3)C(=O)Nc1ccc(OC)cc1`, the Potency result was “inactive”. The value for `O=S(=O)(NCCSCc1ccc(Cl)c(Cl)c1)c1ccc2c(c1)OCCO2` was “inactive”.

For `Oc1c(C(c2ccc(Cl)cc2)N2CCCC2)cc(Cl)c2cccnc12` (stereo not drawn), the Potency was 4.78 µM (active). The value for `O=C(O)c1cc(-c2ccc(/C=C3\NC(=O)N(c4ccc(Cl)cc4)C3=O)o2)ccc1Cl` was 8.49 µM (active).

On to `Cc1ccc(Nc2nc(-c3cccnc3)nc3ccccc23)cc1`, for which the Potency entry is “inactive”. Regarding `CCCCC(=O)NC(c1cccc([N+](=O)[O-])c1)c1ccc2cccnc2c1O` (stereo not drawn), the Potency entry was “inactive”. With `COC(=O)c1c(C)[nH]c(C(=O)C(C)OC(=O)C2CC(=O)N(c3ccc(C)cc3)C2)c1C` (stereo not drawn) the entry was “inactive”. The value for `CC1=C/C(=C\c2ccc(N(C)C)cc2)c2ccccc21` was 7.57 µM (active); that for `O=C(CNC(=O)c1[nH]cnc1C(=O)N[C@@H](Cc1ccccc1)C(=O)OCc1ccccc1)OCc1ccccc1` was “inactive”; that for `COc1ccc(C(NC(C)=O)c2ccc3cccnc3c2O)cc1OC` (stereo not drawn) was 1.35 µM (active).

For the molecule `CCOc1cccc(CN2CCC(CCC(=O)NC3CC3)CC2)c1O`, the Potency entry was “inactive”.
